From PubChem BioAssay (NCI)
This is part of a sample that, as a whole, favours compounds with a hit. Of some 83,000 tested, about 20% had one in any assay.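 Results are percent growth after 48 hours of single-concentration exposure. 100 means growth as in untreated cells, lower positive values show inhibition; negative values down to -100 show cell death.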 Unmarked numbers belong to inactive results. Active and inactive are the calls of the source. The calls were made as follows: active = growth percent below 10; inactive = the rest.

Key:
Assay in all cases: NCI-60 one-dose screen, 48 h (100 = growth as untreated, 0 = no growth, -100 = all killed)
Conditions in all cases: 10 µM
[1] = test system: 786-0 renal
[2] = test system: MALME-3M melanoma
[3] = test system: MDA-MB-231 breast
[4] = test system: SF-268 CNS
[5] = test system: SF-295 CNS
[6] = test system: UACC-257 melanoma
[7] = test system: UACC-62 melanoma
[8] = test system: SK-MEL-28 melanoma
[9] = test system: SK-MEL-2 melanoma
[10] = test system: SN12C renal
[11] = test system: TK-10 renal
[12] = test system: ACHN renal
[13] = test system: CAKI-1 renal
[14] = test system: A498 renal
[15] = test system: OVCAR-8 ovarian
[16] = test system: OVCAR-5 ovarian
[17] = test system: IGROV1 ovarian
[18] = test system: OVCAR-3 ovarian
[19] = test system: HS 578T breast
[20] = test system: NCI/ADR-RES ovarian

SMILES: CC1[C@H]2[C@H](C[C@H]3[C@@H]4CC=C5c6sc(Nc7cccc(Cl)n7)nc6CC[C@]5(C)[C@H]4CC[C@@]32C)O[C@]12CC[C@@H](C)CO2 (stereo not given in full)
- growth [1]: 105%
- growth [2]: 117%
- growth [3]: 82.4%
- growth [4]: 86.9%
- growth [5]: 109%
- growth [6]: 82%
- growth [7]: 54.5%
- growth [8]: 100%
- growth [9]: 76.9%
- growth [10]: 94.5%
- growth [11]: 171%
- growth [12]: 96.4%
- growth [13]: 84.8%
- growth [14]: 92.6%
- growth [15]: 74.2%
- growth [16]: 113%
- growth [17]: 99.2%
- growth [18]: 93.7%
- growth [19]: 106%
- growth [20]: 94%

SMILES: Cn1cc(-c2cc(N)n3nc(-c4cn(C)c5ccccc45)cc3n2)c2cc(F)ccc21
- growth [1]: -89.4% (active)
- growth [2]: -78.5% (active)
- growth [3]: -56% (active)
- growth [4]: -63.1% (active)
- growth [5]: -72.6% (active)
- growth [6]: -86.4% (active)
- growth [7]: -67.7% (active)
- growth [8]: -80.4% (active)
- growth [9]: -92.5% (active)
- growth [10]: -67% (active)
- growth [11]: -58.6% (active)
- growth [12]: -89.4% (active)
- growth [13]: -80.9% (active)
- growth [14]: -68.9% (active)
- growth [15]: -94.9% (active)
- growth [16]: -52.6% (active)
- growth [17]: -41.5% (active)
- growth [18]: -75% (active)
- growth [19]: -24.1% (active)
- growth [20]: -21.1% (active)

SMILES: O=C(c1ccc(Cl)cc1)C(c1c[nH]c2ccccc12)c1c[nH]c2ccccc12
- growth [1]: -87.6% (active)
- growth [2]: -91.5% (active)
- growth [3]: 3.98% (active)
- growth [4]: 9.45% (active)
- growth [5]: 14.5%
- growth [6]: -39.8% (active)
- growth [7]: -53.4% (active)
- growth [8]: -92.5% (active)
- growth [9]: -66.5% (active)
- growth [10]: -59.7% (active)
- growth [11]: -62.2% (active)
- growth [12]: -99.9% (active)
- growth [13]: -90.3% (active)
- growth [14]: 58.9%
- growth [15]: -92.8% (active)
- growth [16]: -60.7% (active)
- growth [17]: -19.4% (active)
- growth [18]: -84% (active)
- growth [19]: 27.2%
- growth [20]: 11%

SMILES: O=C1NC2C=CC=CC2/C1=C1/SC(=S)N(C2CC(=O)N(c3ccc(Br)cc3)C2=O)C1=O (stereo not given)
- growth [1]: 97.5%
- growth [2]: 97.6%
- growth [3]: 101%
- growth [4]: 95.7%
- growth [5]: 109%
- growth [6]: 95.9%
- growth [7]: 87.6%
- growth [8]: 101%
- growth [9]: 107%
- growth [10]: 96%
- growth [11]: 124%
- growth [12]: 94.1%
- growth [13]: 77.1%
- growth [14]: 129%
- growth [15]: 97.6%
- growth [16]: 104%
- growth [17]: 100%
- growth [18]: 92.2%
- growth [19]: 98.9%
- growth [20]: 95.6%

SMILES: COc1ccc(Cc2nn(CC(=O)N/N=C/c3ccc(Br)cc3)c(=O)c3c(C)noc23)cc1
- growth [1]: -53.2% (active)
- growth [2]: -8.55% (active)
- growth [3]: 21.1%
- growth [4]: 37.3%
- growth [5]: -4.74% (active)
- growth [6]: 72.2%
- growth [7]: 54.3%
- growth [8]: 70.2%
- growth [9]: 7.39% (active)
- growth [10]: 12.4%
- growth [11]: -0.687% (active)
- growth [12]: 5.6% (active)
- growth [13]: 21.4%
- growth [14]: 21.3%
- growth [15]: 33.9%
- growth [16]: 59%
- growth [17]: 37.6%
- growth [18]: 28.5%
- growth [19]: 2% (active)
- growth [20]: 41.1%

SMILES: COc1ccc(-n2c(SCC(=O)NNS(=O)(=O)c3ccccc3)nc3ccc(Cl)cc3c2=O)cc1
- growth [1]: 101%
- growth [2]: 117%
- growth [3]: 89.3%
- growth [4]: 102%
- growth [5]: 102%
- growth [6]: 117%
- growth [7]: 77%
- growth [8]: 98.3%
- growth [9]: 100%
- growth [10]: 94.1%
- growth [11]: 109%
- growth [12]: -8.76% (active)
- growth [13]: 80.4%
- growth [14]: 90%
- growth [15]: 101%
- growth [16]: 102%
- growth [17]: 103%
- growth [18]: 105%
- growth [19]: 99.7%
- growth [20]: 105%

SMILES: COc1cc(Nc2nc(O)c(/C=C3\C=Nc4ccccc43)s2)cc(OC)c1OC
- growth [1]: -73.1% (active)
- growth [2]: -30.1% (active)
- growth [3]: -40.7% (active)
- growth [4]: -38.2% (active)
- growth [5]: -73.4% (active)
- growth [6]: 4.51% (active)
- growth [7]: -65.9% (active)
- growth [8]: -34.5% (active)
- growth [9]: -70.6% (active)
- growth [10]: -88% (active)
- growth [11]: -35% (active)
- growth [12]: -2.09% (active)
- growth [13]: -69.3% (active)
- growth [14]: -76.1% (active)
- growth [15]: -49.8% (active)
- growth [16]: -52.5% (active)
- growth [17]: -40.2% (active)
- growth [18]: -77% (active)
- growth [19]: -20.2% (active)
- growth [20]: 11.4%

SMILES: COc1ccc(C(=O)COc2ccc(NC(=O)Nc3ccc(Cl)c(C(F)(F)F)c3)cc2)cc1
- growth [1]: 25.2%
- growth [2]: 31.3%
- growth [3]: 35.3%
- growth [4]: 37.9%
- growth [5]: 5.9% (active)
- growth [6]: 11.8%
- growth [7]: 7.25% (active)
- growth [8]: 40.1%
- growth [9]: -6.77% (active)
- growth [10]: 40.9%
- growth [11]: 46.8%
- growth [12]: 17.9%
- growth [13]: 27.2%
- growth [14]: 60.8%
- growth [15]: 22.5%
- growth [16]: 67.7%
- growth [17]: 49.9%
- growth [18]: 28.3%
- growth [19]: 53.4%
- growth [20]: 17.7%

SMILES: COc1ccc2[nH]cc(-c3nc(N)nnc3-c3cn(C)c4ncc(Br)cc34)c2c1
- growth [1]: 12.8%
- growth [2]: 28.7%
- growth [3]: 21%
- growth [4]: 12.9%
- growth [5]: 17%
- growth [6]: 39%
- growth [7]: 14.2%
- growth [8]: 37.5%
- growth [9]: 36.2%
- growth [10]: 17.8%
- growth [11]: 11%
- growth [12]: 10.2%
- growth [13]: -0.341% (active)
- growth [14]: -21.6% (active)
- growth [15]: 1.18% (active)
- growth [16]: 20.6%
- growth [17]: 3.82% (active)
- growth [18]: -0.754% (active)
- growth [19]: 28.2%
- growth [20]: 12.5%

SMILES: O=C(CSc1nc2ccccc2c(=O)n1-c1ccc(Cl)cc1)Nc1ccc(-c2nc3ccc([N+](=O)[O-])cc3[nH]2)cc1
- growth [1]: 53.7%
- growth [2]: 21.7%
- growth [3]: 42.7%
- growth [4]: 38.4%
- growth [5]: 23.7%
- growth [6]: 36%
- growth [7]: 36.9%
- growth [8]: 21.1%
- growth [9]: 34.4%
- growth [10]: 42.9%
- growth [11]: 89.9%
- growth [12]: 45.5%
- growth [13]: 40.8%
- growth [14]: 81.7%
- growth [15]: -87.5% (active)
- growth [16]: 92.6%
- growth [17]: 64.2%
- growth [18]: 19.4%
- growth [19]: 11.8%
- growth [20]: 61.3%

SMILES: COc1cc2oc(-c3cccc(C(=O)Nc4ccc(Cl)cc4)c3)cc(=O)c2c(OCCN)c1OC
- growth [1]: -80.9% (active)
- growth [2]: -67.9% (active)
- growth [3]: -86.7% (active)
- growth [4]: -76.8% (active)
- growth [5]: -81.4% (active)
- growth [6]: -85.2% (active)
- growth [7]: -86.7% (active)
- growth [8]: -88.1% (active)
- growth [9]: -94.5% (active)
- growth [10]: -91.1% (active)
- growth [11]: -91.2% (active)
- growth [12]: -92.5% (active)
- growth [13]: -85% (active)
- growth [14]: -93.9% (active)
- growth [15]: -85.5% (active)
- growth [16]: -87.4% (active)
- growth [17]: -73.7% (active)
- growth [18]: -87.8% (active)
- growth [19]: -68.1% (active)
- growth [20]: -74.7% (active)

SMILES: Cn1cc(-c2nnc(N)nc2-c2c[nH]c3ccccc23)c2cc(Br)cnc21
- growth [1]: 40.1%
- growth [2]: 45.9%
- growth [3]: 54.8%
- growth [4]: 57.4%
- growth [5]: 37.2%
- growth [6]: 73%
- growth [7]: 24.3%
- growth [8]: 49.2%
- growth [9]: 46.2%
- growth [10]: 56.1%
- growth [11]: 61.4%
- growth [12]: 39.7%
- growth [13]: 24.3%
- growth [14]: 81.9%
- growth [15]: 62%
- growth [16]: 94.3%
- growth [17]: 35.6%
- growth [18]: 65.1%
- growth [19]: 77.3%
- growth [20]: -5.86% (active)

SMILES: CCOC(=O)c1ccc(NC(=O)CSC(CC(=O)c2sc(Nc3ccccn3)nc2C)c2ccccc2F)cc1 (stereo not given)
- growth [1]: -12.5% (active)
- growth [2]: 34.2%
- growth [3]: 10.5%
- growth [4]: -0.243% (active)
- growth [5]: 0.23% (active)
- growth [6]: 39%
- growth [7]: 11.8%
- growth [8]: 33.3%
- growth [9]: -31.2% (active)
- growth [10]: -14.8% (active)
- growth [11]: 28.7%
- growth [12]: 12.1%
- growth [13]: 2.96% (active)
- growth [14]: -1.49% (active)
- growth [15]: -0.285% (active)
- growth [16]: -6.86% (active)
- growth [17]: 14%
- growth [18]: 6.5% (active)
- growth [19]: 8.86% (active)
- growth [20]: 10.5%

SMILES: CCOC(=O)C1=C(N)N(c2ccc(C)cc2)C2=C(C(=O)CC(C)(C)C2)C1c1ccccc1Br (stereo not given)
- growth [1]: 83.9%
- growth [2]: 109%
- growth [3]: 93.4%
- growth [4]: 99.3%
- growth [5]: 90.5%
- growth [6]: 84.1%
- growth [7]: 71.8%
- growth [8]: 93.7%
- growth [9]: 85%
- growth [10]: 85.2%
- growth [11]: 110%
- growth [12]: 85.9%
- growth [13]: 69.8%
- growth [14]: 108%
- growth [15]: 90.1%
- growth [16]: 97.5%
- growth [17]: 110%
- growth [18]: 84.9%
- growth [19]: 99.5%
- growth [20]: 95.7%

SMILES: Nc1nnc(-c2c[nH]c3ncc(Br)cc23)c(-c2c[nH]c3ccc(Br)cc23)n1
- growth [1]: 36.2%
- growth [2]: 56.1%
- growth [3]: 65%
- growth [4]: 46%
- growth [5]: 44.7%
- growth [6]: 71%
- growth [7]: 24.4%
- growth [8]: 45.6%
- growth [9]: 7.13% (active)
- growth [10]: 46.9%
- growth [11]: 67.8%
- growth [12]: 37.3%
- growth [13]: 28.1%
- growth [14]: -13% (active)
- growth [15]: 34%
- growth [16]: 62.1%
- growth [17]: 36.5%
- growth [18]: 4.38% (active)
- growth [19]: 24.7%
- growth [20]: 52.9%
